# Experimental data from PubChem BioAssay (NCATS).
# Results filed as inconclusive are left out. Activity calls are given as the source filed them. Calls follow the shape of the full dose curve.
# Experiment: Natriuretic polypeptide receptor (hNpr1) antagonism - Pilot counterscreen GloSensor control cell line (AID 1347045)
# Settings: HEK293 cGMP GloSensor cells, SNP-stimulated luminescence, 20 min; series mostly up to 38.3 µM; activity change, negative = inhibition: at the top concentration
# How it was run: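 The SNP-driven cGMP luminescence signal (50 uM, 20 min, room temperature) was measured in GloSensor HEK293 control cells. Compounds were tested as a LOPAC titration series and preincubated for 30-50 min.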
# % is scaled to controls: 0 for no effect and ±100 for the full control effect; potency is read from the fitted curve at half-maximal effect.
SMILES,"activity change, negative = inhibition",Potency
COc1ccccc1N1CCN(CCCCNC(=O)c2ccc3ccccc3c2)CC1,-0.0042% (inactive),
Cn1c(=O)c2c(nc(/C=C/c3cccc(Cl)c3)n2C)n(C)c1=O,0.382% (inactive),
O=c1cc(-c2ccccc2)[nH]c2nc(Cl)ccc12,14.7% (inactive),
COc1cccc(OC)c1OCCNCC1CSc2ccccc2O1 (stereo unspecified),-0.199% (inactive),
S=C(S)N1CCCC1,,7.36 µM (active)
CC1CNCCN1S(=O)(=O)c1cccc2cnccc12 (stereo unspecified),9.8% (inactive),
CCc1ccc2c(-c3cccc(Cl)c3)nc(=O)n(CC)c2n1,30.2% (inactive),
CCn1c(=O)[nH]c2cc(Cl)c(Cl)cc21,23.5% (inactive),
CC1C(=O)N(C)C(=O)c2nc[nH]c21 (stereo unspecified),-1.43% (inactive),
c1ccc2c(c1)CC(N1CCN(c3cccc4c3OCCO4)CC1)C2,10.2% (inactive),
CN1C2CCC1CC(OC(c1ccccc1)c1ccccc1)C2 (stereo unspecified),4.54% (inactive),
CC(C)(C)c1ccc(/C=C/C(=O)Nc2ccc3c(c2)OCCO3)cc1,,16.5 µM (active)
OC[C@H]1O[C@@H](n2cnc3cncnc32)[C@H](O)[C@@H]1O,-1.63% (inactive),
C/C(=C\c1ccc(C(=O)O)cc1)c1ccc2c(c1)C(C)(C)CCC2(C)C,-2.54% (inactive),
Clc1nccc2c1ccc1ccccc12,1.91% (inactive),
O=c1ccn([C@@H]2O[C@H](COP(=O)(O)OP(=O)(O)O)[C@@H](O)[C@H]2O)c(=O)[nH]1,12.3% (inactive),
